Results: PubChem BioAssay AID1159580 (chemical genetic matrix, 2015)
The whole screen tested about 5,500 compounds, of which about 2,000 (36%) were called active. Inconclusive results (about 18%) are left out. Rule as the data show it: active = normalized growth mostly below about 0.91 (no sharp cut-off); inconclusive = no clear call, values can overlap the other calls; inactive = mostly above about 0.92. This is one part of the list.

Experiment: chemical genetic growth profiling, strain panel (AID 1159580);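 also: tested at 20 µM; growth read once vehicle control cultures reached saturation at 30 °C; 1 = growth at the plate median or of vehicle wells; lower values mean less growth of the strain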
Conditions: S. cerevisiae deletion strains, growth OD
[1] = locus YAL013W, strain DEP1, active compounds read low
[2] = locus YBR229C, strain ROT2, active compounds read low
[3] = locus YCL061C, strain MRC1, active compounds read low
[4] = locus YDL101C, strain DUN1, active compounds read low
[5] = locus YDR150W, strain NUM1, active compounds read low
[6] = locus YEL061C, strain CIN8, active compounds read low
[7] = locus YGR078C, strain PAC10, active compounds read low
[8] = locus YHR030C, strain SLT2, active compounds read low
[9] = locus YHR087W, strain rtc3, active compounds read low
[10] = locus YJR043C, strain POL32, active compounds read low
[11] = locus YJR075W, strain HOC1, active compounds read low
[12] = locus YKL190W, strain CNB1, active compounds read low
[13] = locus YLR039C, strain RIC1, active compounds read low
[14] = locus YLR058C, strain SHM2 (second series), active compounds read low
[15] = locus YLR085C, strain ARP6, active compounds read low
[16] = locus YLR262C, strain YPT6, active compounds read low
[17] = locus YML094W, strain GIM5, active compounds read low
[18] = locus YMR219W, strain ESC1, active compounds read low
[19] = locus YMR263W, strain SAP30, active compounds read low
[20] = locus YNL153C, strain GIM3, active compounds read low
[21] = locus YNL298W, strain CLA4 (second series), active compounds read low
[22] = locus YNL322C, strain KRE1, active compounds read low
[23] = locus YNR030W, strain Alg12, active compounds read low
[24] = locus YPL055C, strain LGE1, active compounds read low
[25] = locus YPL241C, strain CIN2, active compounds read low
[26] = locus YPR135W, strain CTF4, active compounds read low
[27] = locus YGR229C, strain SMI1, active compounds read low
[28] = locus YNL128W, strain TEP1, active compounds read low
[29] = locus YJL187C, strain SWE1, active compounds read low

Measured: normalized growth

CC(=O)Nc1cc([N+](=O)[O-])ccc1-n1cc(C)c(C(F)(F)F)n1
inactive: [1] 0.966 | [2] 0.985 | [3] 0.978 | [4] 0.986 | [5] 0.947 | [6] 0.998 | [7] 0.996 | [8] 0.871 | [9] 0.982 | [10] 1 | [11] 0.973 | [12] 0.992 | [13] 0.935 | [14] 0.988 | [15] 0.94 | [16] 0.928 | [17] 0.963 | [18] 0.988 | [19] 0.917 | [20] 0.985 | [21] 0.962 | [22] 0.981 | [23] 0.962 | [24] 0.931 | [25] 1.03 | [26] 0.905

O=[N+]([O-])c1ccc2nsnc2c1
active: [1] 0.836 | [2] 0.643 | [4] 0.583 | [6] 0.626 | [7] 0.699 | [8] 0.109 | [9] 0.649 | [10] 0.828 | [11] 0.55 | [12] 0.604 | [14] 0.824 | [15] 0.227 | [17] 0.533 | [18] 0.833 | [19] 0.8 | [28] 0.304 | [20] 0.738 | [21] 0.361 | [23] 0.534 | locus YOL006C, strain TOP1, active compounds read low 0.496 | [24] 0.805 | [25] 0.286 | [26] 0.233
inactive: [5] 0.825 | [27] 0.979 | [13] 0.795 | [16] 0.83 | [22] 0.999

COC(=O)c1cc([N+](=O)[O-])ccc1NC(C)=O
inactive: [1] 0.986 | [2] 1 | [3] 0.997 | [4] 1.01 | locus YDL134C, strain PPH21, active compounds read low 1.01 | [5] 0.989 | [6] 0.989 | [7] 1 | [27] 1 | [8] 0.929 | [9] 1.02 | [29] 0.998 | [10] 0.994 | [11] 1.03 | [12] 0.995 | [13] 1.05 | [14] 0.996 | [15] 0.977 | [16] 1.03 | [17] 1.02 | [18] 0.999 | [19] 0.979 | locus YMR307W, strain GAS1, active compounds read low 0.998 | [28] 1.01 | [20] 0.986 | [21] 0.958 | [22] 1.01 | [23] 1 | [24] 0.983 | [25] 1.03 | [26] 0.992

Nc1ccc([As](=O)(O)O)cc1
inactive: locus YAL021C, strain ccr4, active compounds read low 1 | locus YAL026C, strain drs2, active compounds read low 1.02 | locus YAL030W, strain snc1, active compounds read low 1 | locus YBL061C, strain skt5, active compounds read low 1.01 | locus YBR009C, strain hhf1, active compounds read low 1.02 | locus YBR023C, strain chs3, active compounds read low 1.02 | locus YBR171W, strain sec66, active compounds read low 0.997 | locus YBR231C, strain swc5, active compounds read low 1.01 | locus YBR279W, strain paf1, active compounds read low 1 | locus YCL011C, strain gbp2, active compounds read low 1 | locus YCL016C, strain dcc1, active compounds read low 1.01 | [3] 1 | locus YCL069W, strain vba3, active compounds read low 1.01 | locus YCR088W, strain abp1, active compounds read low 1.01 | locus YDL005C, strain med2, active compounds read low 0.996 | locus YDL040C, strain nat1, active compounds read low 1.01 | locus YDR001C, strain nth1, active compounds read low 0.992 | locus YDR069C, strain doa4, active compounds read low 1.01 | locus YDR137W, strain rgp1, active compounds read low 0.994 | locus YDR159W, strain sac3, active compounds read low 1.02 | locus YDR195W, strain ref2 0.993 | locus YDR297W, strain sur2, active compounds read low 0.999 | locus YDR334W, strain swr1, active compounds read low 1.01 | locus YDR335W, strain msn5, active compounds read low 0.995 | locus YDR392W, strain spt3, active compounds read low 1.01 | locus YEL003W, strain gim4, active compounds read low 0.996 | locus YEL037C, strain rad23, active compounds read low 0.997 | locus YEL061C, strain CIN8 (second series), active compounds read low 0.997 | locus YER015W, strain faa2, active compounds read low 0.999 | locus YER016W, strain bim1, active compounds read low 1 | locus YER111C, strain swi4, active compounds read low 1 | locus YER155C, strain BEM2 (second series), active compounds read low 1.03 | locus YFR010W, strain ubp6, active compounds read low 1 | locus YGL167C, strain pmr1, active compounds read low 0.997 | locus YGL173C, strain kem1, active compounds read low 1.01 | locus YGL227W, strain vid30, active compounds read low 0.998 | locus YGL240W, strain doc1, active compounds read low 1.01 | locus YGL253W, strain hxk2, active compounds read low 1 | locus YHR013C, strain ard1, active compounds read low 1.03 | locus YHR027C, strain rpn1, active compounds read low 1 | [8] 1 | locus YHR079C, strain IRE1, active compounds read low 0.984 | locus YHR142W, strain chs7, active compounds read low 1.02 | locus YJL092W, strain hpr5, active compounds read low 1.01 | locus YJL095W, strain BCK1 (second series), active compounds read low 1 | locus YJL095W, strain BCK1, active compounds read low 0.971 | locus YJL115W, strain asf1, active compounds read low 1.01 | locus YJL129C, strain trk1, active compounds read low 1 | locus YJL154C, strain vps35, active compounds read low 1 | locus YJL164C, strain tpk1, active compounds read low 1.01 | locus YJL166W, strain qcr8, active compounds read low 0.998 | [29] 1 | locus YJR066W, strain TOR1, active compounds read low 0.966 | locus YKL160W, strain elf1, active compounds read low 1 | locus YKR026C, strain gcn3, active compounds read low 0.997 | locus YKR091W, strain srl3, active compounds read low 1.01 | locus YLL001W, strain dnm1, active compounds read low 1.01 | locus YLL026W, active compounds read low 1.01 | locus YLL041C, strain sdh2, active compounds read low 1.01 | locus YLR027C, strain aat2, active compounds read low 1 | locus YLR113W, strain HOG1, active compounds read low 0.965 | locus YLR221C, strain rsa3, active compounds read low 1.01 | locus YLR258W, strain gsy2, active compounds read low 1.01 | locus YLR262C, strain YPT6 (second series), active compounds read low 1 | locus YLR320W, strain mms22, active compounds read low 0.999 | locus YLR342W, strain FKS1, active compounds read low 1.01 | locus YLR357W, strain rsc2, active compounds read low 1.01 | locus YLR370C, strain arc18, active compounds read low 1 | locus YLR384C, strain iki3, active compounds read low 1 | locus YML120C, strain ndi1, active compounds read low 0.997 | locus YMR058W, strain fet3, active compounds read low 1 | locus YMR125W, strain sto1, active compounds read low 1 | locus YMR129W, active compounds read low 1 | locus YMR205C, strain PFK2, active compounds read low 1.04 | locus YMR231W, strain pep5, active compounds read low 1 | locus YNL071W, strain lat1, active compounds read low 1 | locus YNL183C, strain NPR1, active compounds read low 0.968 | locus YNL209W, strain ssb2, active compounds read low 0.999 | locus YNL248C, strain rpa49, active compounds read low 0.992 | locus YNL322C, strain KRE1 (second series), active compounds read low 1.01 | locus YNR049C, strain mso1, active compounds read low 1 | locus YOR001W, strain rrp6, active compounds read low 1 | locus YOR070C, strain gyp1, active compounds read low 1.01 | locus YOR080W, strain dia2, active compounds read low 1.01 | locus YOR083W, strain WHI5, active compounds read low 1 | locus YOR106W, strain vam3, active compounds read low 1.03 | locus YOR231W, strain MKK1, active compounds read low 1.01 | locus YOR265W, strain rbl2, active compounds read low 0.996 | locus YOR270C, strain vph1, active compounds read low 1.06 | locus YOR290C, strain snf2, active compounds read low 1 | locus YPL051W, strain arl3, active compounds read low 1.01 | locus YPL078C, strain atp4, active compounds read low 0.996 | locus YPL106C, strain sse1, active compounds read low 0.996 | locus YPL240C, strain hsp82, active compounds read low 1 | locus YPL256C, strain CLN2, active compounds read low 1.02
